# Reference: PubChem BioAssay AID686978 (National Center for Advancing Translational Sciences (NCATS), 2013)
# The campaign covered roughly 420,000 compounds. About 64,000 (15%) were called active. Not shown: some 27% with an inconclusive outcome. The call rests on the fitted dose curve; in most records, active means well fitted inhibition curve with a large enough effect; inconclusive means small, poorly fitted or top-dose-only effect; inactive means flat fitted curve, though single readings scatter. A selection follows.
# Assay: qHTS for Inhibitors of human tyrosyl-DNA phosphodiesterase 1 (TDP1): qHTS in cells in absence of CPT; further: nearly all actives have a fitted effect of over 55% in size
# Conditions: DT40 Tdp1-/- hTDP1 cells, no CPT, ATP luminescence, 48 h; activity change, negative = growth inhibition: at 46.2 µM (top of the series)
# Source text: Human tyrosyl-DNA phosphodiesterase 1 (TDP1) is a novel repair gene, and we propose to use it as a new target for anticancer drug development. TDP1 is not an essential protein, but under treatment with topoisomerase I poison (camptothecin: CPT), TDP1 works as a critical factor for cell survival. To directly identify novel TDP1 inhibitors active in a cellular environment, we have knocked-out the Tdp1 gene in chicken DT40 cells (Tdp1-/-) and generated a complemented counterpart cells that contains a stable transfection of the human TDP1 gene (Tdp1-/-;hTDP1 cells). For the primary screen, Tdp1-/-;hTDP1 cells will be exposed to small molecules in the presence or absence of CPT, and their growth kinetics will be evaluated after 48 hours by measuring ATP activity. […] The hit compounds will then be evaluated in the presence or absence of CPT using Tdp1-/- cells. […] In tertiary assays, biochemical gel-based assays will be used to assess whether the hit compounds specifically target TDP1.
# To this end, we have screened this cell line against the MLSMR in two primary screens. In one screen we add CPT and in the other we screen in the absence of CPT; this AID represents the screen where CPT was absent.
# NIH Chemical Genomics Center [NCGC]
# NIH Molecular Libraries Probe Centers Network [MLPCN]
# Assay Submitter (PI): Yves Pommier, NCI
# DT40-hTDP1 cells without 20 nM Camptothecin (add 20 microL of DMSO in 1 L of cell culture medium) were dispensed at 400 cells/5microL/well in tissue culture treated 1536-well white wall/solid bottom assay plates (Greiner Bio-One North America, NC, U.S.A.) using a Multidrop Combi 8 channel dispenser (Thermo Fisher, Waltham, MA, USA). 23 nL compounds and controls were transferred using the pin tool (Kalypsys, San Diego, CA, USA) to the assay plates. The assay plates were then incubated at 37 masculineC for a minimum 48 hr. Three microL of Cell Titer Glo solution was added to the plates and incubated at RT in dark for 30 min. Luminescence was read using ViewLux (Perkin Elmer) with 1 sec exposure slow speed, high gain and 2x binning.
# On the % scale 0 is the no-effect control and ±100 the full control effect; potency means the concentration at half of the fitted maximal effect.
SMILES,"activity change, negative = growth inhibition",Potency
Cc1ccc(NS(=O)(=O)c2ccc3c(c2)CC(=O)N3)cc1Cl,-18.8% (inactive),
CCOC(=O)C1CCN(S(=O)(=O)c2ccc3c(c2)N(C(C)=O)CCO3)CC1,7.33% (inactive),
CC(NC(=O)CCc1cn(Cc2ccccc2Cl)c2ccccc12)c1ccccc1 (stereo unspecified),,23.1 µM (active)
Cc1cc(S(=O)(=O)NCC(C)C)ccc1OCC(=O)NC1CC1,4.66% (inactive),
Cc1cc2nc(-c3ccco3)c(Cc3cccc(F)c3)n2c(C)c1Br,,16.4 µM (active)
CCCC(=O)N1CCC1(C)C(=O)NCc1ccc(C(C)C)cc1 (stereo unspecified),-8.04% (inactive),
CCS(=O)(=O)N1CCCC(C(=O)NCCCN(C)Cc2ccccc2)C1 (stereo unspecified),2.93% (inactive),
Cc1ccc(OCC(=O)NCCCNC(=O)c2cccnc2)cc1C,-16.4% (inactive),
COc1ccc(C(=O)NCc2ccccc2C)cc1S(=O)(=O)NC1CCCC1,-4.01% (inactive),
O=C(OCCN1C(=O)c2ccccc2C1=O)[C@@H]1CC(O)CN1S(=O)(=O)c1ccccc1[N+](=O)[O-] (stereo partly specified),4.14% (inactive),
COC(=O)Cc1nc2c(N)nc(N)nc2[nH]c1=O,-24.5% (inactive),
O=C(Nc1cc(C(F)(F)F)ccc1Cl)c1ccc2c(c1)CCN2S(=O)(=O)c1ccccc1,,11.6 µM (active)
N#Cc1c(NC(=O)C2CCCO2)sc2c1CCCCC2 (stereo unspecified),-14.4% (inactive),
O=C(CN1CCCSc2ccccc21)N1CCN(S(=O)(=O)c2ccccc2)CC1,-21.5% (inactive),
Cn1c(Cc2cccc3ccccc23)nnc1SCC(=O)N1CCN(c2cccc(Cl)c2)CC1,,23.1 µM (active)
CN1CCN(c2ccc(NC(=O)c3cc(Cl)c4c(c3)OCCO4)cc2)CC1,,29.1 µM (active)
C#CCOCCOCCOCCNc1nc(N2CCOCC2)nc(N2CCN(C(=O)[C@H](Cc3ccc(O)cc3)n3cc(CCO)nn3)CC2)n1,20.5% (inactive),
O=C(Nn1cnc2ccccc2c1=O)c1ccccc1,0.973% (inactive),
Cc1c(Cl)cccc1NC(=S)NCc1ccc2c(c1)OCO2,-27.6% (inactive),
COc1ccccc1CN1CCN(Cc2cc(OC)c(OC)cc2OC)CC1,-29.9% (inactive),
CN(CC(=O)Nc1c(Cl)cccc1Cl)C(=O)CNC(=O)C1CCCCC1,-15.4% (inactive),
CCNC(=O)CC1C(=O)N(c2ccc(OC)cc2)C(=O)N1CCOC (stereo unspecified),2.07% (inactive),
COC(=O)C1=C[C@@H](C(=O)OC)[C@@H]2C3=C(C(=O)[C@]2(C)NC(=O)c2ccccc2)[C@H](C)n2c(=O)n(C)c(=O)n2[C@@H]3C1,9.24% (inactive),
COC(=O)CSc1nc(C2CC2)nc2ccccc12,-3.67% (inactive),

SMILES,"activity change, negative = growth inhibition",Potency
O=C(OCc1cc2ccccc2[nH]c1=O)c1cccnc1,-6.84% (inactive),
O=[N+]([O-])/C(N=Nc1ccccc1)=N\Nc1ccccc1,4.72% (inactive),
O=C(OCc1cn(-c2ccc(Cl)c(Cl)c2)nn1)c1ccccc1Cl,-0.626% (inactive),
Brc1ccccc1/C=N/Nc1nc2ccccc2o1,-21.9% (inactive),
Cc1cc(C)c2nc(-c3cccnc3)cc(C(=O)Nc3ccc(S(=O)(=O)Nc4onc(C)c4C)cc3)c2c1,-22.7% (inactive),
Cc1nn(-c2ccc(F)cc2)c(Cl)c1/C=C(/CCC(=O)O)c1nc2ccccc2s1,-22.9% (inactive),
CCCc1nc(N)nc2c1C(=O)CC(C)(C)C2,-9.4% (inactive),
COc1cc(NC(=O)C2=CC(c3ccc(C)cc3)=NS(=O)(=O)N2C)cc(OC)c1OC,-45.5% (inactive),
Cc1cc(C)n2nc(C(=O)Nc3cccc(S(=O)(=O)N4CCOCC4)c3)nc2n1,-4.7% (inactive),
N#Cc1cccc(CN2CCC(=O)N(CCO)CC2)c1,-6.69% (inactive),
Fc1cccc(CSc2nnc3ccc(-c4ccncc4)nn23)c1,-0.226% (inactive),
COc1cccc(Cn2c(=O)c(-c3cc(F)cc(F)c3)nc3cnc(OC)nc32)c1,,0.116 µM (active)
CCOCCCNC(=S)Nc1ccc2nc(N3CCN(CC)CC3)cc(C)c2c1,-3.03% (inactive),
CCc1cccc(NC(=O)CCCN2C(=O)C(c3ccccc3)Oc3cccnc32)c1 (stereo unspecified),-19% (inactive),
Nc1nc2c(ncn2[C@@H]2O[C@H](CNS(=O)(=O)N3CCc4ccccc4C3)[C@@H](O)[C@H]2O)c(=O)[nH]1,11.3% (inactive),
CCOC(=O)/C=C/CN(C(=O)OC(C)(C)C)S(=O)(=O)N1CC=CC1,1.07% (inactive),
Cc1[nH]c(=O)c(C(=O)/C=C/c2ccccc2)c2c1CCCC2,,5.8 µM (active)
CCOC(=O)C1CCN(C(=O)Nc2cccc(OC)c2)CC1,-16.6% (inactive),
CCCc1cc(=O)[nH]c2nnc(SCC(=O)Nc3nnc(SCC)s3)n12,-29.2% (inactive),
COc1ccccc1OCC(=O)Nc1ccccc1C(=O)NC1CC1,-5.65% (inactive),
CC(=O)N(Cc1cc(=O)[nH]c2ccccc12)c1ccc(C)cc1C,-4.22% (inactive),
Nc1nonc1-c1nc2ccccc2n1CCC(=O)O,-11.1% (inactive),
Cc1ccc2oc(C(=O)Nc3ccc(S(=O)(=O)N4CCCCCC4)cc3)cc(=O)c2c1,-20% (inactive),
CCc1ccccc1NC(=O)Cn1c(=O)n(-c2cccc(C)c2)c(=O)c2c1c1cc(OC)ccc1n2C,,2.06 µM (active)

SMILES,"activity change, negative = growth inhibition",Potency
O=C(O)c1ccccc1C(=O)Nc1nc(-c2ccccc2)cs1,-0.805% (inactive),
CCC(Sc1nc2n[nH]c(C)c2c(=N)n1-c1ccccc1Cl)C(=O)N(CC)CC (stereo unspecified),,16.4 µM (active)
O=C(CN1CCCCC1)NC(=O)Nc1ccccc1F,-17.6% (inactive),
CCOc1ccc(NS(=O)(=O)c2ccc(OCC(=O)NCCCOC)cc2)cc1,-13% (inactive),
COC(=O)c1ccc(CN(c2ccccc2OC)S(=O)(=O)c2cccs2)o1,,23.1 µM (active)
CN=C(c1ccccc1)c1c(C)cccc1C,-12.2% (inactive),
COc1ccccc1OCCCC(=O)Nc1ccc2c(c1)OCCO2,-24.4% (inactive),
CCN(CC)CCOc1ccc2c(c1)C(=NNC(=O)c1ccccn1)c1cc(OCCN(CC)CC)ccc1-2,,3.26 µM (active)
O=C(CSc1oc(-c2ccccc2)nc1S(=O)(=O)c1ccc(Br)cc1)NC1CCCCC1,-0.03% (inactive),
CC(=O)Nc1ccc(S(=O)(=O)N2CCN(CCCOc3cc(C)ccc3C)CC2)cc1,,18.4 µM (active)
CSCCC(NC(N)=O)C(=O)N(C)CC(=O)Nc1ccc(C)cc1 (stereo unspecified),-6.89% (inactive),
O=C(COC(=O)c1ccccc1Br)Nc1nnc(-c2ccccc2)o1,-7.07% (inactive),
O=C(CN(CC1CCCO1)C(=O)CNS(=O)(=O)c1ccccc1)NCc1ccccc1 (stereo unspecified),-29.5% (inactive),
COCCNc1cc(NCCOC)c([N+](=O)[O-])cc1[N+](=O)[O-],13.4% (inactive),
C#CCN(C[C@H]1[C@H](OC(=O)NC2CCCC2)[C@H](OC(=O)NC2CCCC2)C[C@H]2C(=O)N(c3ccccc3)C(=O)[C@@H]12)S(=O)(=O)c1ccc(C)cc1,-8.47% (inactive),
Cc1cc2oc(=O)cc(-c3ccccc3)c2c(C)c1-c1ccc(OC(F)(F)F)cc1,,20.6 µM (active)
COc1cccc(-c2ccc(C#N)c(SCC(=O)NCCc3ccc(Cl)cc3)n2)c1,-8.31% (inactive),
COc1cc(CN2CCCN(C)CC2)c([N+](=O)[O-])cc1OC,-12.1% (inactive),
O=C(Nn1c(-c2ccc(Cl)cc2)nc2ccccc2c1=O)c1cccnc1Cl,2.46% (inactive),
Cc1ccc(O)c(NC(=O)c2cc(-c3ccc(F)cc3)no2)c1,-20.1% (inactive),
Cn1c(=O)c(Sc2ccc(Cl)cc2)c(O)c2ccccc21,-22.1% (inactive),
COc1ccc(NC(=O)C/C(C)=N/NC(=O)c2cnccn2)cc1Cl,2.04% (inactive),
C[C@H](CO)N1C[C@H](C)[C@@H](CN(C)C(=O)c2cccc(F)c2)Oc2cc(-c3cncnc3)ccc2S1(=O)=O,9.26% (inactive),
